The nature of experiment [1]: NCI Yeast Anticancer Drug Screen. Data for the rad50 strain (AID 155).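 Also: 0% = growth of vehicle-only cultures of the same strain.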 Conditions: S. cerevisiae rad50 strain growth inhibition; at 50.0 µM; stronger effect = higher value. The method, boiled down: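 Inhibition values express reduced yeast growth in compound-treated cultures relative to vehicle-treated controls.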
Experiment [2] in a line: NCI Yeast Anticancer Drug Screen. Data for the mec2-1 strain (AID 157). Particulars: S. cerevisiae mec2-1 strain, at 50.0 µM, stronger effect = higher value. In outline:
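Cells of the genetically defined mec2-1 yeast strain are incubated with test compound. Inhibition of growth is calculated against vehicle-treated controls.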

Experiment [3] is described as follows: NCI Yeast Anticancer Drug Screen. Data for the sgs1 mgt1 strain (AID 161).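 Also: 0% = growth of cultures given vehicle only.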 Particulars: S. cerevisiae sgs1 mgt1 strain, at 50.0 µM, stronger effect = higher value. In outline:
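Test agents were incubated with a DNA-repair-mutant yeast strain. Growth was then read and compared against vehicle-treated controls.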

Experiment [4] can be described thus: NCI Yeast Anticancer Drug Screen. Data for the cln2 rad14 strain (AID 165).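 Also: 0% = growth equal to vehicle treated cultures.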 Particulars: S. cerevisiae cln2 rad14 strain, at 50.0 µM, stronger effect = higher value. The method, boiled down: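 The screen exposed genetically defined yeast (cln2 rad14) to test compounds and scored growth inhibition relative to vehicle-treated controls.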
Experiment [5] in a line: NCI Yeast Anticancer Drug Screen. Data for the bub3 strain (AID 167). Particulars: S. cerevisiae bub3 mutant strain, at 50.0 µM, stronger effect = higher value. In outline: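 Steps: expose the mutant yeast strain to compound; grow alongside vehicle-treated cultures; measure growth; express inhibition against the vehicle cultures.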
A short description of experiment [6]: NCI Yeast Anticancer Drug Screen. Data for the mlh1 rad18 strain (AID 175). Conditions: S. cerevisiae mlh1 rad18 strain growth inhibition; at 50.0 µM; stronger effect = higher value. In outline: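 Compound-treated yeast growth, normalised to vehicle controls. Strain bears defined DNA repair mutations.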

About 79,000 compounds went through this panel and 15% of them were active in at least one assay; those are over-represented in the sample as a whole. A number with no mark means an inactive call. Calls of active or inactive are those of the source. Rule as the data show it: active = growth inhibition above about 70%; inactive = the rest.

Turning to `CCOC(=O)C1=C(NC(=O)C(c2ccccc2)c2ccccc2)OCC1`, the growth inhibition was 4.7% in experiment [1]; 4.75% in experiment [2]; 5.05% in experiment [3]; -48.5% in experiment [4]; -13.3% in experiment [5]; 7.85% in experiment [6].

Consider `Cc1cc2c(c(C(=O)NCCC(=O)O)c1)Oc1c(cc(C)cc1C(=O)NCCC(=O)O)S2`, for which the growth inhibition was -26.9% in experiment [1]; -13.6% in experiment [2]; -8.2% in experiment [3]; 3.95% in experiment [4]; -44.1% in experiment [5]; -2.65% in experiment [6].

Turning to `O=C(c1ccccc1)c1cc(Cl)ccc1NCn1nnc2ccccc21`, the growth inhibition was -47.9% in experiment [1]; -22.1% in experiment [2]; -40.8% in experiment [3]; -21.8% in experiment [4]; -49.5% in experiment [5]; -30.1% in experiment [6].

In the case of `CCOC(NC(=O)CC)(C(F)(F)F)C(F)(F)F`, the growth inhibition in experiment [1] was 4.3%; in experiment [2] it was -24.6%; in experiment [3], -49.9%; in experiment [4], -3.4%; in experiment [5], 1.85%; in experiment [6] it was -36.9%.

For the compound `CC(C)Nc1ncnc2c1cnn2-c1ccccc1`, the growth inhibition in experiment [1] is -5.9%; in experiment [2], -17.1%; in experiment [3], 0.65%; in experiment [4], -57.7%; in experiment [5] it was 13.5%; in experiment [6] it was -11.3%.

Consider `O=C(CC(C(=O)O)S(=O)(=O)O)Nc1ccc(S(=O)(=O)c2ccc(NC(=O)CC(C(=O)O)S(=O)(=O)O)cc2)cc1` (stereo unspecified), for which the growth inhibition in experiment [1] was 2.45%; in experiment [2], 4.55%; in experiment [3] it was 2.55%; in experiment [4] it was -5.55%; in experiment [5], -7.9%; in experiment [6] it was -11.3%.

As to `COc1ccc(NC(=O)c2c(Br)c(Br)c(Br)c(Br)c2C(=O)O)c(Cl)c1`, the growth inhibition in experiment [1] was 92.5% (active); in experiment [2], 88.7% (active); in experiment [3], 92% (active); in experiment [4] it was 83.5% (active); in experiment [5], 90.3% (active); in experiment [6], 95.2% (active).

As to `Cn1ncc(C(=O)O)c1[N+](=O)[O-]`, the growth inhibition in experiment [1] is 6.85%; in experiment [2] it was -14.5%; in experiment [3] it was 8.35%; in experiment [4], -37.6%; in experiment [5] it was -6.2%; in experiment [6] it was 5.25%.

Turning to `O=S(=O)(SSS(=O)(=O)c1ccc(Cl)c(Cl)c1)c1ccc(Cl)c(Cl)c1`, the growth inhibition in experiment [1] was 7.8%; in experiment [2] it was 4.05%; in experiment [3], 5.85%; in experiment [4], -3.45%; in experiment [5] it was 3.65%; in experiment [6], 11.7%.

`c1ccc(SCCc2ccncc2)cc1`: the growth inhibition in experiment [1] is 25.1%; in experiment [2], 23.8%; in experiment [3], 29.7%; in experiment [4] it was -9.65%; in experiment [5], 3.85%; in experiment [6] it was 19.6%.

Regarding `C[Si](C)(C)O/C=C1\CCCCC1=O`, the growth inhibition is 5.65% in experiment [1]; 8.4% in experiment [2]; 2.5% in experiment [3]; 14.8% in experiment [4]; 2.8% in experiment [5]; -23.6% in experiment [6].

Consider `CCCCN(CC)NC(=S)Nc1ccccc1`, for which the growth inhibition was -9.25% in experiment [1]; 9.7% in experiment [2]; -3.3% in experiment [3]; -18.4% in experiment [4]; 17.9% in experiment [5]; 5.6% in experiment [6].

Take `CCOC(=O)C1C/C(C)=C(/C)SCCCS1` (stereo unspecified): the growth inhibition in experiment [1] was 18.8%; in experiment [2] it was 3.2%; in experiment [3], -5.5%; in experiment [4], 21.1%; in experiment [5] it was 5.05%; in experiment [6] it was -67.2%.

As for `O=C(Nc1cccc(O)c1)c1ccccc1Cl`, the growth inhibition in experiment [1] is 9.3%; in experiment [2], -6%; in experiment [3], -15.4%; in experiment [4] it was -86.3%; in experiment [5] it was -11.9%; in experiment [6], -30.1%.

`CC(C)NC(c1ccccc1)c1ccccc1`: the growth inhibition in experiment [1] was 0.3%; in experiment [2] it was -11.7%; in experiment [3] it was -6.9%; in experiment [4] it was 10.2%; in experiment [5], 1.6%; in experiment [6], 2.9%.

With `CCOC(=O)c1cc(Cl)nc(Cl)c1`, the growth inhibition was 6.95% in experiment [1]; -16.6% in experiment [2]; -1.8% in experiment [3]; -3.15% in experiment [4]; 4.5% in experiment [5]; -10.4% in experiment [6].

With `CC1CCCCN1S(=O)(=O)N(C)C` (stereo unspecified), the growth inhibition in experiment [1] is 8.65%; in experiment [2], 27.1%; in experiment [3] it was -4.95%; in experiment [4], -6.1%; in experiment [5], 9.55%; in experiment [6], 6.15%.

For the compound `NC(N)=NCC1CCCCCCN1` (stereo unspecified), the growth inhibition in experiment [1] is -9.2%; in experiment [2] it was -20.7%; in experiment [3] it was -21.1%; in experiment [4] it was 18.6%; in experiment [5], -12.6%; in experiment [6], 12.9%.

On to `CC(O)(c1ccncc1)c1cc2ccccc2n1S(=O)(=O)c1ccccc1` (stereo unspecified), for which the growth inhibition is 2.2% in experiment [1]; 2.65% in experiment [2]; 14.8% in experiment [3]; -20.1% in experiment [4]; 1.95% in experiment [5]; 6.15% in experiment [6].

Turning to `CC(C)=CC(=O)C/C(=N\NC(N)=S)C(=O)Nc1ccc(Cl)cc1`, the growth inhibition was -7.4% in experiment [1]; -27.5% in experiment [2]; 5.55% in experiment [3]; 9.45% in experiment [4]; 5.1% in experiment [5]; -1.3% in experiment [6].

As to `COC(=O)c1ccccc1NC(=O)c1cc(C(=O)O)c(C(=O)Nc2ccccc2C(=O)OC)cc1C(=O)O`, the growth inhibition in experiment [1] was 0.75%; in experiment [2], 10.2%; in experiment [3], 4.95%; in experiment [4], 4.35%; in experiment [5] it was -3.7%; in experiment [6], 23.1%.
